Bioassay records deposited in PubChem BioAssay by Broad Institute.
Compounds with a hit are over-represented: about 3.3% of the library has one in this group of screens.
SIRT5 block: sirtuin-5 (human) deacylase inhibition; Purified SirT5, succinyl-peptide AMC, trypsin-coupled fluorescence; inhibition, % at 15 µM; 1.1% of 330,000 active; in the data active = inhibition above about 15%
ERAP1 inh: ERAP1 (human) enzyme inhibition | Q9NZ08 | recombinant ERAP1, Leu-AMC fluorescence, 60 min | inhibition, % at 10.7 µM | 0.15% of 340,000 active;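 active = mean replicate inhibition of at least 30%, or all replicates individually reaching that 30% level; inactive = mean below 30% and not every replicate reaching it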;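 note: 0% = neutral control wells and 100% = L-leucinethiol positive control wells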
INS-1E GSIS act: GLuc luminescence reporter in INS-1E cells, primary screen for activators of glucose-dependent secretion of insulin; activation, % at 16.6 µM; INS-1E GLuc reporter insulin secretion, 2-3 h; 0.61% of 370,000 active;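 active = lowest replicate activation of at least 40%, so every replicate reaches that level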;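 note: 0% = median of neutral control wells and 100% = median of IBMX positive control wells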
CASP6 VEID inh: blocks human caspase-6 cleavage activity. P55212. purified caspase-6, Z-VEID-R110 cleavage fluorescence. inhibition, % at 12.5 µM. 0.53% of 350,000 active;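 active = mean inhibition across replicates at least about 35%, with every replicate also reaching that limit, limit read from the data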;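 note: 0% = median of neutral control wells and 100% = no fluorescence left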
Target sequence (P55212 24-179 limits assumed): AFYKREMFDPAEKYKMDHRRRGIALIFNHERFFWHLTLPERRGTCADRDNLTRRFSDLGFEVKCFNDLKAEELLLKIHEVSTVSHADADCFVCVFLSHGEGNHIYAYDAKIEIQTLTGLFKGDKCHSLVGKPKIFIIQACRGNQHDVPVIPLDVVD
Target sequence (P55212 194-293 limits assumed): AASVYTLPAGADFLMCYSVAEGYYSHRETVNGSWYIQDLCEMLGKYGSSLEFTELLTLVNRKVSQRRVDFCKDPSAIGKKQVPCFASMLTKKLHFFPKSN
FGF22 binding: shifts melting point of recombinant human FGF22; Q9HCT0; recombinant FGF22 thermal shift, SYPRO orange fluorescence; percent of sucrose octasulfate shift, DMSO zero; activity (Tm shift, normalised), % at 9.99 µM; 1.5% of 340,000 active;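 active = mean Tm shift, scaled 0 neutral to 100 positive control, at about 1.3% or above, every replicate too, limit read from the data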
Target sequence (Q9HCT0 whole entry, looked up): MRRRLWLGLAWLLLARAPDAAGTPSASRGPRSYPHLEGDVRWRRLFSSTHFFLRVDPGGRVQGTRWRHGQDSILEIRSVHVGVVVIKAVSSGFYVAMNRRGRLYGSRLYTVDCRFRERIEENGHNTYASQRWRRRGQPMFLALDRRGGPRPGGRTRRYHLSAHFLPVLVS
An asterisk follows results filed as active; . = no result shown.

SMILES | SIRT5 block | ERAP1 inh | INS-1E GSIS act | CASP6 VEID inh | FGF22 binding
Cc1ccc2c(c1)CO[C@@]21O[C@H](CCO)C[C@H](O)[C@H]1O | 23.0* | 6.7 | 24.0 | -0.1 | -0.1
Cc1cc(=O)oc2c(CN3CCCC3)c(O)ccc12 | -171.1 | 40.7* | -0.8 | -2.5 | -0.3
C[C@H](CO)N1C[C@H](C)[C@H](CN(C)S(=O)(=O)c2cccs2)Oc2c(NC(=O)Nc3ccccc3)cccc2C1=O | . | . | 8.0 | . | .
CO[C@H]1CN(C)C(=O)c2cc(NC(=O)CC(F)(F)F)ccc2OC[C@@H](C)N(C(=O)C2CCCCC2)C[C@@H]1C | 28.4* | 2.5 | -11.7 | -2.1 | 0.0
O=C1CC2(CCCCC2)Oc2ccc(F)cc21 | . | . | -1.4 | . | .
c1ccc(COc2ncnc3c2ncn3CCCNCc2cccs2)cc1 | . | 0.0 | -22.1 | 2.7 | 42.9*
C[C@@H]1CN([C@H](C)CO)C(=O)c2cc(C3=CCCC3)cnc2O[C@H]1CN(C)S(C)(=O)=O | -1.4 | 1.3 | 7.2 | 1.0 | 0.0
O=C(COC(=O)c1cccs1)NCC1CCCCC1 | -2.0 | 0.2 | 3.3 | 0.4 | 43.4*
C/C(=N/NC(=O)CSc1nc2ccccc2s1)c1ccncc1 | -7.4 | . | -1.2 | -1.8 | 0.2
CC(=O)N1[C@@H]2Cn3c(ccc(C4=CCCCC4)c3=O)[C@H]1[C@@H](C(=O)NC1CCCC1)[C@@H]2CO | -10.7 | 3.0 | 5.5 | -0.7 | -0.6
CCCCCCCCN1C(=O)[C@H](CC(=O)N2CCCCC2)C[C@@]2(C(=O)OC)CCCCC=C12 | . | . | 46.7* | -1.7 | -0.5
O=[N+]([O-])c1ccc2nc(-c3ccccc3[N+](=O)[O-])[nH]c2c1 | 0.6 | -3.0 | 0.7 | 38.4* | 0.3
COCC(=O)N1CC[C@@H]2[C@H]1c1cc(C#Cc3ccc(OC)cc3)ccc1N[C@@H]2CO | 4.5 | 0.8 | 0.9 | 0.1 | 0.4
CCOC(=O)c1c(C)[nH]c(C)c1C(=O)COC(=O)c1ccc(OC)cc1 | -1.4 | 2.3 | -3.8 | 1.2 | 1.1
CNC(=O)C[C@@H]1CC[C@@H]2[C@H](COc3ccc(NC(=O)NC(C)C)cc3C(=O)N2C)O1 | . | . | 9.4 | . | -0.1
CCN(CC)c1ccc(CNc2nc3ccccc3n2CCN2CCCCC2)cc1 | -5.2 | -3.6 | -25.1 | -5.3 | .
C/C=C/c1ccc2c(c1)O[C@@H](CN(C)C(=O)Cc1ccccc1)[C@@H](C)CN([C@@H](C)CO)S2(=O)=O | 0.2 | -5.6 | 3.1 | -0.3 | -0.5
O=C(COc1ccc(C(=O)O)cc1)Nc1cccc(C(F)(F)F)c1 | -1.1 | -28.8 | 14.0 | . | 0.2
CC(=O)N(c1ccccc1C)S(=O)(=O)c1ccc(Cl)cc1 | . | 0.1 | 1.7 | -2.3 | 43.2*
COc1ccc(CC(=O)OCC(=O)Nc2ccc(Cl)c(S(=O)(=O)N(C)C)c2)cc1 | -2.6 | -0.8 | -1.0 | 0.2 | 42.2
C[C@H](CO)N1C[C@H](C)[C@H](CN(C)Cc2ccncc2)OCCCC[C@H](C)Oc2ccc(NS(C)(=O)=O)cc2C1=O | . | . | 12.3 | . | .
CC(=O)N1[C@H](CO)[C@@H]2c3ccccc3N(S(=O)(=O)c3ccccc3C)C[C@@H]21 | 2.0 | 0.8 | 16.3 | -0.3 | 0.1
C[C@H]1CN([C@@H](C)CO)C(=O)c2cc(N(C)C)ccc2O[C@@H]1CN(C)Cc1ccc(Cl)c(Cl)c1 | . | -1.1 | -32.6 | 1.1 | -0.4
CCn1c(CCc2ccccc2)n[nH]c1=S | . | 1.9 | 9.0 | -2.9 | -0.2
CSc1nc(N(C)C)nc(N2CC(=O)N(CCNS(=O)(=O)c3ccc(C)cc3)C2=N)n1 | -1.2 | -2.7 | 40.2* | -0.8 | -0.3
CC(=O)c1ccc(NC(=S)Nc2ccc3cn[nH]c3c2)cc1 | 8.8 | 3.5 | 6.6 | 7.0 | 1.8*
O=C(CS(=O)(=O)c1cn(CC(=O)N2CCOCC2)c2ccccc12)Nc1ccccc1 | -2.2 | 4.8 | 40.2* | 1.1 | -0.2
COc1cccc2c1OCC/C2=N\NC(=O)C(C)Oc1ccc([N+](=O)[O-])cc1 (stereo unspecified) | 2.2 | -1.5 | 3.9 | 2.7 | 62.0*
